Values joined by “and” are separate entries in the source; they are usually repeats but may differ in a detail not shown here. Identical values can stand only once.
How the values were obtained:
[1] = system: Botulinum neurotoxin type F light chain protease (Clostridium botulinum); test: Clostridium botulinum type F light chain protease inhibitors, microsphere substrate cleavage, validation (AID 588459); details: multiplex microsphere protease substrate cleavage assay, flow cytometry; at 10 µM; active compounds read high
[2] = biological target: Botulinum neurotoxin type A (Clostridium botulinum) (UniProt P0DPI0); test: BoNT/A light chain protease inhibitors, biochemical, multiplex microsphere flow cytometry, validation set (AID 588460); details: at 10 µM, active compounds read high
[3] = biological target: Lethal factor (Bacillus anthracis) (UniProt P15917); test: Bacillus anthracis lethal factor inhibition, microsphere flow cytometry protease assay, validation at 10 µM (AID 588461); details: multiplex microsphere protease cleavage assay, active compounds read high

Measured: inhibition

Sequence of Botulinum neurotoxin type A (Clostridium botulinum) (P0DPI0 whole entry, looked up): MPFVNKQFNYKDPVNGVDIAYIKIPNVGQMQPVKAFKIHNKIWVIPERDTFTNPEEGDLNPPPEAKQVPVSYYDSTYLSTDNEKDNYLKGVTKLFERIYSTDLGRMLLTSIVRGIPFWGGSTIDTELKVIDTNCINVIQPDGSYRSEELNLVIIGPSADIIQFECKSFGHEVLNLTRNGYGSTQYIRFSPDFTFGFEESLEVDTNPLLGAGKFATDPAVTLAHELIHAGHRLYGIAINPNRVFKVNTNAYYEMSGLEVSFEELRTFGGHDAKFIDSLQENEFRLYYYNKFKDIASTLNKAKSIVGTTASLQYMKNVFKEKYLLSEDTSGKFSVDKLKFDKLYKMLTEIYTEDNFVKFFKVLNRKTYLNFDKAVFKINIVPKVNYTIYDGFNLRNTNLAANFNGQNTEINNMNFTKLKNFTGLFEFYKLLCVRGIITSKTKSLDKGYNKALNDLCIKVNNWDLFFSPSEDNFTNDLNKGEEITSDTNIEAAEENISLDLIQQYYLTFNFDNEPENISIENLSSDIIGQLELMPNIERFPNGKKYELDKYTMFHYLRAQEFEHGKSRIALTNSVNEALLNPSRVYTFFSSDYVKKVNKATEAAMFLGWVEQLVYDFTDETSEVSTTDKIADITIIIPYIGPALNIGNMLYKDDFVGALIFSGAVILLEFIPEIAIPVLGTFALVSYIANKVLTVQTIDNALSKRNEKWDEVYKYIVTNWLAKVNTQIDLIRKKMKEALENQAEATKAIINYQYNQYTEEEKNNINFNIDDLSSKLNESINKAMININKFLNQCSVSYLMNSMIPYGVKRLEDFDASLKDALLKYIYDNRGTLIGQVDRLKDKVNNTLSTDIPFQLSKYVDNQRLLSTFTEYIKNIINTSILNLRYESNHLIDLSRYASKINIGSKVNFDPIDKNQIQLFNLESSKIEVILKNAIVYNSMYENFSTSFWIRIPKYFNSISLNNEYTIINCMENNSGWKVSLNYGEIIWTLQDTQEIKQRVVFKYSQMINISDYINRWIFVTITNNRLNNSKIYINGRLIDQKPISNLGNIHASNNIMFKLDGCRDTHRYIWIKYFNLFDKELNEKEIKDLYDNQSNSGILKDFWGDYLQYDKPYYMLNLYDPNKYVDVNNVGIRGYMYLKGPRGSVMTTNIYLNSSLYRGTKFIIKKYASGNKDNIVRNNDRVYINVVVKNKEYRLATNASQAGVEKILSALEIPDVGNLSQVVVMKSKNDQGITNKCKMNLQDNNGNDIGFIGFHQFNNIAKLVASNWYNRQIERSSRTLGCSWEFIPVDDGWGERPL
Sequence of Lethal factor (Bacillus anthracis) (P15917 whole entry, looked up): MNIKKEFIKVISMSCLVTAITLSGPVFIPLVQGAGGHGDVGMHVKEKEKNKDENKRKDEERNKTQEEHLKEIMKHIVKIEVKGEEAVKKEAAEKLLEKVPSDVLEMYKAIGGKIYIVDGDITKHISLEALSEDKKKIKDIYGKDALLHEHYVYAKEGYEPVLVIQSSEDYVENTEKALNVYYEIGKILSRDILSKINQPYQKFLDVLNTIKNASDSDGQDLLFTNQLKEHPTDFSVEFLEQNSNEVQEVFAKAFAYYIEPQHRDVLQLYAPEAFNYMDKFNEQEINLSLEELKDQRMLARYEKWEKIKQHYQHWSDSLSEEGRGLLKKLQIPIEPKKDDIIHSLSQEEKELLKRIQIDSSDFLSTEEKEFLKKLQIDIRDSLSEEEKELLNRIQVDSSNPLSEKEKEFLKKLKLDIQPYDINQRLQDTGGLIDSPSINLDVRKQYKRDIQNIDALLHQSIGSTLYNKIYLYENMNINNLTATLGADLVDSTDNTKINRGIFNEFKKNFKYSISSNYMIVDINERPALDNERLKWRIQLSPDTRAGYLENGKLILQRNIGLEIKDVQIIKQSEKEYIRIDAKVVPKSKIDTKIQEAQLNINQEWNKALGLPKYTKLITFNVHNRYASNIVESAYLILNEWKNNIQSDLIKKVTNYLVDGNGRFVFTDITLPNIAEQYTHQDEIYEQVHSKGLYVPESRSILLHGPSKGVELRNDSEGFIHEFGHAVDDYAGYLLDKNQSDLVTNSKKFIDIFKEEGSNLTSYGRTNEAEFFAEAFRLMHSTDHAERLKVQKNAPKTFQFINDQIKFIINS

COc1ccc(OCc2cccc(C(=O)NN)c2)cc1
inactive: [1] 0.1% | [2] 1.2% | [3] -6.1%

COc1cc(NC(=O)N[C@@H](Cc2ccccc2)C(=O)O)cc(OC)c1
inactive: [1] 1.2% | [2] 0.4% | [3] -2.8%

CC(C)OC(=O)c1ccc(NC(=O)c2cncc(Br)c2)cc1
inactive: [1] -2.9% | [2] -0.1% | [3] 7.4%

CC(C)(C)C(=O)NC(=S)NNC(=O)c1ccncc1
inactive: [1] 8.3% | [2] 2.9% | [3] -3.3%

CN(C)CC/C=C1\c2ccccc2Sc2ccc(Cl)cc21
inactive: [1] -9.1% | [2] -1.1% | [3] 2.3%

CCC(C)NCCOCCOc1ccc(Cl)cc1Br (configuration not stated)
inactive: [1] 0.5% | [2] 0.2% | [3] -2.1%

Cc1nc2sccn2c(=O)c1CCN1CCC(=C(c2ccc(F)cc2)c2ccc(F)cc2)CC1
inactive: [1] -6% | [2] -0.2% | [3] -7.2%

CCNC(=S)Nc1ccc(OC(F)(F)F)cc1
inactive: [1] 2.2% | [2] 2.8% | [3] 3%

C[N+]1(C2CCC3CCCC2C3O)CCCCC1 (configuration not stated)
inactive: [1] 1.7% | [2] 2.4% | [3] -3.7%

CCCCOc1cc(C(=O)NCCN(CC)CC)c2ccccc2n1
inactive: [1] 8.5% and -0.1% | [2] 1.5% and -0.6% | [3] -1.9% and 2.1%

C[C@H]1O[C@H]1P(=O)(O)O
inactive: [1] -0.1% | [2] 1.1% | [3] -2%

O=C(CN1CCN(Cc2ccccc2)CC1)N1CCCc2c1c(=O)oc1ccc(O)cc21
inactive: [1] 2% | [2] -1.5% | [3] -8.3%

O=C(NC(CO)Cc1ccc([N+](=O)[O-])cc1)C(Cl)Cl (configuration not stated)
inactive: [1] 0.6% | [2] -1.5% | [3] -1.4%

CCn1c(SCC(=O)c2ccccc2)nc2ccccc2c1=O
inactive: [1] -3% | [2] -0.1% | [3] -5.1%

CC1(C)CC(c2csc(N)n2)CCO1 (configuration not stated)
inactive: [1] -0.4% | [2] -1% | [3] -8.4%

CN(C)CCN(Cc1cccs1)c1ccccn1
inactive: [1] 2.5% | [2] -0.3% | [3] -1.6%

Cc1cccc(C)c1NC(=O)C1CCCCN1C (configuration not stated)
inactive: [1] -3.1% | [2] -0.1% | [3] -7.9%

O=C1OC(c2ccccc2)=C/C1=C/c1cccs1
inactive: [1] 6.4% | [2] 1.5% | [3] 0.7%

COc1ccccc1-c1ccc(/C=C2/C=C(CC(C)C)OC2=O)o1
inactive: [1] 4.8% | [2] 1.7% | [3] 7.1%

C[C@@H]1C[C@H](Nc2ccccc2)c2ccccc2N1C(=O)c1cccnc1
inactive: [1] 1% | [2] 1% | [3] -2.9%

CCCc1cc(C(N)=S)ccn1
inactive: [1] 1.8% | [2] 1.2% | [3] -7.7%

COc1cccc(C2CC(=O)C3=C(C2)Nc2ccccc2N(C(=O)CCC(=O)O)C3c2ccc(F)cc2)c1 (configuration not stated)
inactive: [1] 1.3% | [2] 0.4% | [3] 5.1%

CNCCc1ccccn1
inactive: [1] 1.1% | [2] 1.1% | [3] -8.2%

CC(C)(C)c1ccc(/C=C/C(=O)N2CCCCC2)cc1
inactive: [1] -0.4% | [2] -1.5% | [3] 4.7%

COc1ccc(C(=O)Nc2ccccc2C(=O)NCCCn2ccnc2)cc1
inactive: [1] -3.6% | [2] -1.8% | [3] -3.7%

COc1ccc2cc(C(=O)OC(C)C)sc(=O)c2c1OC
inactive: [1] 0% | [2] 1.8% | [3] -5.8%

Cc1ccc2c(c1C)NC(C(=O)O)C1CC=CC21 (configuration not stated)
inactive: [1] -5.3% | [2] -1.9% | [3] -13.2%

COc1ccc(-c2cc(=O)oc3c(C)c(O)c(CN(C)C)cc23)cc1
inactive: [1] 11.3% | [2] 0.6% | [3] -2.1%

Nc1ccc(S(N)(=O)=O)cc1N
inactive: [1] 1.4% | [2] -2.7% | [3] -20%

O=C1[C@@H]2[C@H](Cc3ccc(O)cc3)N[C@]3(C(=O)Nc4ccccc43)[C@@H]2C(=O)N1c1ccc(F)cc1
inactive: [1] 1.3% | [2] 1.7% | [3] -2.6%

Cc1ccc2c(c1)C1OCCC1C1N2C(=O)C2C(C(=O)O)C3C=CC21O3 (configuration not stated)
inactive: [1] -1.8% | [2] -0.8% | [3] 5.5%

CC(C)(C)C(=O)Nc1cccc(OC(F)(F)C(F)Cl)c1 (configuration not stated)
inactive: [1] 3.3% | [2] 0% | [3] -6%

CN(C)[C@@H]1C(=O)C(C(N)=O)=C(O)[C@@]2(O)C(=O)C3=C(O)c4c(O)ccc(Cl)c4[C@@H](O)[C@H]3C[C@@H]12
inactive: [1] -5.8% | [2] -0.3% | [3] -4.5%

COc1ccc(/C=C/C(=O)NC(=S)NN2CCCCC2c2cccnc2)cc1 (configuration not stated)
inactive: [1] 3.7% | [2] 1.8% | [3] -3.5%

CC/C(=C(\c1ccc(O)cc1)c1ccc(OCCN(C)C)cc1)c1ccccc1
inactive: [1] 2.7% | [2] -0.2% | [3] -2.3%

CN1C(=O)NC(c2ccc(O)cc2)C2=C1CN(c1cccc3ccccc13)C2=O (configuration not stated)
inactive: [1] 3.2% | [2] -1% | [3] -10.8%

O=C(Cc1ccc(Br)cc1)c1ccc(O)cc1O
inactive: [1] -3.5% | [2] -0.4% | [3] -5.4%

CNC[C@H](O)c1ccc(O)c(O)c1
inactive: [1] -2.9% | [2] -0.9% | [3] -4.8%

O=C1Nc2ccc3sc4ccccc4c3c2C1=O
inactive: [1] -1.1% | [2] -0.8% | [3] 1.4%

CCOC(=O)C1C(=O)OC(C)(C)C1C(C)C(=O)c1ccc(C)cc1 (configuration not stated)
inactive: [1] 4.4% | [2] 0.5% | [3] 4.6%

COc1ccc(/C=C\c2nc(=O)c3ccccc3o2)cc1
inactive: [1] -0.6% | [2] -0.8% | [3] -3.7%

COc1cc2oc(-c3ccc(O)cc3)cc(=O)c2c(OC)c1O
inactive: [1] -1.9% | [2] -0.3% | [3] -2.3%

CC(C)COCC1CC2(CC(C)(c3csc(N)n3)OC2=O)C(=O)O1 (configuration not stated)
inactive: [1] -3.2% | [2] -1.9% | [3] 9.1%

CC(=O)Nc1ccc(CN2CCN(C3CCCCC3)C(CCO)C2)cc1 (configuration not stated)
inactive: [1] -0.2% | [2] -1.1% | [3] -3.7%

C[C@H](NC(=O)C1(c2ccccc2)CCN(C(=O)[C@H]2CSCN2C(=O)OC(C)(C)C)CC1)C(=O)O
inactive: [1] -0.9% | [2] -2% | [3] -10.5%

O=C1OC(=O)C2C1[C@@H]1CC[C@H]2O1 (some centres not stated)
inactive: [1] 1.3% | [2] 0.8% | [3] -0.9%

COc1ccccc1C1(CC(=O)N2CCCCC2)CCOC(C(C)C)C1 (configuration not stated)
inactive: [1] 1.1% | [2] -0.2% | [3] -3.3%

Cn1cnc2c1c(=O)n(CC(O)CO)c(=O)n2C (configuration not stated)
inactive: [1] -0.3% | [2] 0% | [3] -1.4%

COC(=O)CCC(=O)CN
inactive: [1] 0.5% | [2] 0.6% | [3] 0.6%

CC1(C)OC2OC(C(=O)N/N=C/c3ccccc3F)C3OC(C)(C)OC3C2O1 (configuration not stated)
inactive: [1] 2.6% | [2] -1.3% | [3] -1.9%

CC(=O)c1c[nH]c2ccc(C)cc2c1=O
inactive: [1] -1.7% | [2] -0.6% | [3] -1.2%

COc1ccc(-c2noc(CCc3ccccc3)n2)cc1
inactive: [1] -8.8% | [2] -1.1% | [3] -11%

COc1ccc(/C=C/C(=O)c2cc3cccc(OC)c3oc2=O)cc1
inactive: [1] 2.3% | [2] 2.8% | [3] 8.8%

COc1ccc(C(=O)NCC2OCCc3ccccc32)cc1 (configuration not stated)
inactive: [1] -0.4% | [2] -0.3% | [3] -8.6%

O=C(Nc1cccc(Oc2c(F)c(F)c(F)c(F)c2F)c1)N1C[C@@H]2C[C@@H](C1)c1cccc(=O)n1C2
inactive: [1] 2.7% | [2] 1.4% | [3] 7.2%

Nc1cccc2c1nnn2C1OC(CO)C(O)C(O)C1O (configuration not stated)
inactive: [1] 0.7% | [2] 0.1% | [3] 3.5%

CC(=O)N=c1sc(S(N)(=O)=O)nn1C
inactive: [1] 4.1% | [2] 0.8% | [3] 4.2%

CC(C)C[C@H](NC(=O)NC(C)C)C(=O)O
inactive: [1] 1.1% | [2] 0% | [3] 2.9%

CC(C)c1ccccc1OCCNC(=S)NC(=O)c1cccnc1
inactive: [1] 4.3% | [2] 1.6% | [3] 2.6%

CC(=O)O[C@]1(C(C)=O)CC[C@H]2[C@@H]3C=C(Cl)C4=CC(=O)CC[C@]4(C)[C@H]3CC[C@@]21C
inactive: [1] -0.5% | [2] -3.3% | [3] -4.2%

O=C(NC(Nc1ccccn1)C(Cl)(Cl)Cl)c1ccccc1 (configuration not stated)
inactive: [1] -7.2% | [2] -1.5% | [3] 0.6%

COc1ccc(CN2CCCCC2C(=O)Nc2ccc(OC)c(OCC(C)C)c2)cc1OC (configuration not stated)
inactive: [1] 0.9% | [2] 0.2% | [3] -1.3%

Cn1c(Oc2ccc3c(c2)OCO3)nc2c1c(=O)n(Cc1ccccc1)c(=O)n2C
inactive: [1] 1.4% | [2] -0.3% | [3] -0.5%

O=C(Nc1ccc(Oc2c(F)c(F)c(F)c(F)c2F)cc1)OC1CCN2Cc3ccccc3N=C12 (configuration not stated)
inactive: [1] -1.9% | [2] -1.4% | [3] 2.6%

From PubChem BioAssay
